This is an account of results in PubChem BioAssay AID1745849 (National Center for Advancing Translational Sciences (NCATS), 2022).

In all, about 2,100 compounds went through this assay and about 320 (15%) were called active. Another 52% or so got no clear call; they are omitted. The call rests on the fitted dose curve; in most records, active means well fitted cell-killing curve with a large enough effect; inconclusive means small, poorly fitted or top-dose-only effect, or effect the other way; inactive means flat fitted curve, though single readings scatter. The list shows a part of the results. Where a call stands in place of a potency, no number is given.
Potency means the concentration at half of the fitted maximal effect.

The nature of the test: Viability Counterscreen for CMV-Luciferase Assay of Inhibitors of ATXN expression. Further: nearly all actives have a fitted effect of over 55% in size. The following applies: HEK-293 CMV-luciferase cells viability, protease fluorescence, 24 h. An outline of the steps: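 HEK-293 cells stably expressing a CMV-luciferase reporter were exposed to compounds at several concentrations for 24 hr at 37 degree C. Viability was read as Gly-Phe-AFC fluorescence (25 uM final, 30 min). SteadyGlo luminescence was then measured after 5 min.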
In the case of `COc1ccc(/C=C/C(O)=C2/C(=O)N(C)C3(C)CC2c2ccccc2O3)cc1` (configuration not stated), the Potency result is “inactive”. Consider `Cc1c(C(=O)NCc2ccc(Cl)c(Cl)c2)sc(=O)n1Cc1ccc(S(C)(=O)=O)cc1`, for which the Potency entry was “inactive”. In the case of `NC(=O)c1cccc(-c2ccnc3c2CC(C(=O)Nc2cccc(C(F)(F)F)c2)O3)c1` (configuration not stated) it was “inactive”. For the compound `COc1cc(C(=O)OC(C)C(=O)N2CCc3ccccc3C2)ccc1OCC(=O)N1CCOCC1` (configuration not stated), the Potency result was “inactive”. In the case of `Cc1ccc(C(=O)N(CCCN(C)C)c2nc3ccc(Cl)cc3s2)cc1C` it was 22.4 µM (active). In the case of `CCOc1ccc(NC(=O)Nc2nnc(CC(=O)NCc3ccccc3)s2)cc1` it was “inactive”; in that of `COc1ccc(-c2csc3ncnc(Sc4nnnn4C)c23)cc1`, “inactive”; in that of `O=C(c1ccc(Cn2c(=S)[nH]c3ccccc3c2=O)cc1)N1CCN(c2ccccn2)CC1`, “inactive”. In the case of `COc1ccccc1N(C)S(=O)(=O)c1ccc(C(=O)Nc2ccc(N3CCOCC3)cc2)cc1` it was “inactive”.

Turning to `O=C(CN1C(=O)C2CCCCC2C1=O)Nc1nc(-c2ccccn2)cs1` (configuration not stated), the Potency is 17.8 µM (active).

With `Fc1ccc(Nc2nnc(C(F)(F)F)s2)cc1Cl`, the Potency was 28.2 µM (active).

Consider `CCCc1cc(C(=O)Nc2ccc(C(=O)c3ccc(C)cc3)cc2)n(C)n1`, for which the Potency entry is “inactive”. Next, `Cc1ccc(C(=O)CN2C(=O)c3ccccc3S2(=O)=O)cc1`: “inactive”; `N#Cc1ccc(-c2nc3cc(Cl)ccc3c(=O)n2O)cc1`: “inactive”; `Cn1c(=O)c2cc(NC(=O)Nc3cccnc3)ccc2n1Cc1ccc(Cl)cc1`: “inactive”. For the compound `COc1ccc(C(=O)N/N=C/c2ccc(N(C)c3ccccc3)cc2)cc1`, the Potency result is “inactive”. In the case of `CC(=O)c1cccc(NC(=O)C2Cc3c(-c4cccc(C(C)=O)c4)ccnc3O2)c1` (configuration not stated) it was “inactive”; in that of `O=C(CSc1ccc2ccccc2c1)Nc1nc2ccccc2[nH]1`, “inactive”.

For the compound `O=C(Nc1ccc(Oc2ccc(NC(=O)Nc3ccc([N+](=O)[O-])cc3)cc2)cc1)Nc1ccc([N+](=O)[O-])cc1`, the Potency was 10 µM (active).

Regarding `O=C(O)COc1ccc2oc3ccccc3c2c1`, the Potency entry is “inactive”. In the case of `CC1(C)c2[nH]c3ccccc3c2C[C@H]2C(=O)N(Cc3ccccc3F)C(=O)N21`, the Potency result was “inactive”. Next, `CCN(CC)CCn1nc2c3c(cccc3c1=O)-c1ccccc1-2`: 11.2 µM (active); `COc1ccc(/C=C/C(=O)Nc2cccc(S(=O)(=O)N3CCCC3)c2)cc1OC`: “inactive”.

`COc1ccccc1OCCN1CSC(=S)N(C)C1`: the Potency was 11.2 µM (active).

With `NS(=O)(=O)c1ccc(Nc2nc(-c3ccc(F)cc3)cs2)cc1`, the Potency entry is “inactive”. For the compound `CCc1ccc(C(=O)NNC(=O)C2CCN(c3ncnc4sc(C)c(C)c34)CC2)cc1`, the Potency entry is “inactive”. For `CC1(C)Cc2c(ccc3ccccc23)C2=C(C(=O)N3CCCC3)C(=O)C(=O)N21`, the Potency entry was “inactive”. In the case of `Cn1cccc1/C=N/N1CCN(Cc2ccccc2Cl)CC1`, the Potency entry was “inactive”. Next, `CN(C)CCCNC(=O)/C=C/c1ccc(OCc2c(F)cccc2Cl)cc1`: “inactive”; `Cc1n(Cc2ccccc2)c2ccccc2[n+]1Cc1ccccc1`: “inactive”; `CCC(C)(C)c1ccc(OCCCC[n+]2ccc(C)cc2)c(C(C)(C)CC)c1`: “inactive”. In the case of `Cc1ccn2c(Nc3ccccc3C)c(-c3ccccn3)nc2c1` it was 8.91 µM (active); in that of `COC(=O)c1c(NC(=O)/C=C/C(=O)O)sc(C)c1-c1ccc(C(C)C)cc1`, 20 µM (active); in that of `O=[N+]([O-])c1cc(Cl)c(O)c2ncccc12`, 11.2 µM (active). Next, `Cc1ccc2nc(NC(=O)CSCC(=O)OCC(=O)c3ccc(Br)cc3)sc2c1`: “inactive”; `CCc1ccc(/C=C/C(=O)c2cc(Br)ccc(=O)c2O)cc1`: 28.2 µM (active).

As to `CC1(C)Cc2c(c(-c3ccco3)nc3sc4c(NCCN5CCOCC5)ncnc4c23)CO1`, the Potency entry is “inactive”. In the case of `CCOC(=O)Cn1cc(C(=O)c2ccco2)c2ccccc21` it was “inactive”. Next, `O=C(NN=C(c1ccccc1)c1ccccn1)c1ccccc1`: 3.16 µM (active); `Cc1[nH]n(-c2ccccc2)c(=O)c1C=Nc1cccc2cccnc12`: “inactive”. In the case of `Nc1nc(NCCCN2CCOCC2)nc(Nc2cccc(Cl)c2)c1[N+](=O)[O-]` it was “inactive”; in that of `COc1cccc(/C=N/NC(=O)CC(C)O)c1OC/C=C/c1ccccc1` (configuration not stated), “inactive”; in that of `OCCNc1c2ccccc2nc2ccccc12`, “inactive”.

On to `CCOC(=O)c1c(NC(=O)COC(=O)c2ccccc2NC)sc(C(=O)N(C)C)c1C`, for which the Potency result was “inactive”. Take `O=C(CSc1nnc(-c2ccccc2)o1)Nc1ccccc1F`: the Potency result was “inactive”. Next, `COCCCNC1=C(Cl)C(=O)c2ccccc2C1=O`: 25.1 µM (active); `CN1C(=O)/C(=C\c2ccccc2F)Sc2ccc(C(=O)NC3CCN(Cc4ccccc4)CC3)cc21`: “inactive”; `CCn1c(CCC(=O)Nc2nc3c(s2)CCCC3)nc2cc(S(=O)(=O)N(C)C)ccc21`: “inactive”. As for `Cc1cccc(OCCCC(=O)Nc2nc3ccccc3[nH]2)c1`, the Potency result is “inactive”.

With `CCCc1cnc(NCCNCC(O)COc2ccc(Cl)c(Cl)c2)nc1` (configuration not stated), the Potency was 28.2 µM (active). Regarding `N#Cc1c(NCCN)nc(-c2ccco2)c2c1CCCC2`, the Potency entry was “inactive”. For the compound `NS(=O)(=O)c1ccc(Sc2nc3ccccc3s2)c([N+](=O)[O-])c1`, the Potency entry is “inactive”. In the case of `Oc1[nH]c2ccc(Br)cc2c1N=NC(=S)N1CCOCC1` it was 1.12 µM (active).

`Clc1ccc(SCc2cc(N3CCOCC3)nc(-c3ccccn3)n2)cc1`: the Potency is 17.8 µM (active). Take `COc1cccc(/C=C2/SC(=S)N(CCCC(=O)Nc3ccc(O)cc3)C2=O)c1`: the Potency is 3.98 µM (active).

As for `O=C(N/N=C\c1ccc([N+](=O)[O-])s1)c1cncc(Br)c1`, the Potency is 10 µM (active). Next, `CC1(C(=O)NCc2cccc(C(F)(F)F)c2)CCN1Cc1ccc(-c2ccccc2)o1` (configuration not stated): “inactive”; `C/C(=N\NC(=O)c1cc(-c2cccnc2)nc2ccccc12)c1ccc(O)cc1O`: “inactive”; `CC(=O)N1CCCc2cc(S(=O)(=O)N3CCCC(C(=O)N4CCN(c5cc(C)ccc5C)CC4)C3)ccc21` (configuration not stated): “inactive”. For `C=CCNc1oc(-c2ccc(Cl)cc2)nc1C#N`, the Potency result was “inactive”. In the case of `CCCCn1c2ccc(F)cc2c2nnc(NN)nc21` it was 14.1 µM (active); in that of `CC(C)(CC(=O)N1CCN(c2ccc(Cl)cc2)CC1)CC1=NS(=O)(=O)c2ccccc2N1`, “inactive”; in that of `CC(C(=O)c1ccc(-c2ccccc2)cc1)[n+]1cccc(NC(=O)c2ccccc2)c1` (configuration not stated), “inactive”. Next, `O=C1N/C(=N/N=C/c2ccccc2O)SC1Cc1ccc(F)cc1` (configuration not stated): 14.1 µM (active); `COc1ccc(CC(N)c2csc(Nc3ccc(C(=O)c4ccccc4)cc3)n2)cc1` (configuration not stated): “inactive”; `CC(=O)c1ccc(N2CCN(CC(O)COC(c3ccccc3)c3ccccc3)CC2)cc1` (configuration not stated): “inactive”. On to `O=S(=O)(c1ccc2c(c1)OCCO2)N1CCC(c2nc3ccc(Cl)cc3[nH]2)CC1`, for which the Potency entry was “inactive”. In the case of `COc1cccc(/C=N/NC(=O)c2cc(-c3ccccn3)nc3ccccc23)c1O`, the Potency was 2.82 µM (active). In the case of `COc1cccc(/C=N/Nc2nc3ccccc3n3cnnc23)c1O` it was “inactive”. Next, `Cc1cccc2c1-c1sc(C(=O)Nc3ccccc3N3CCN(C)CC3)cc1CO2`: 22.4 µM (active); `COc1ccc2nc(C)cc(NCc3ccc(F)cc3)c2c1`: “inactive”; `O=C(Nc1ccc(N2CCOCC2)c(Cl)c1)c1c(F)c(F)c(F)c(F)c1F`: “inactive”. With `O=C(NCc1ccco1)c1ccc(-c2cccc(Cl)c2)o1`, the Potency entry was “inactive”. On to `COc1cc(C(=O)O/N=C(\N)Cc2ccc([N+](=O)[O-])cc2)cc(OC)c1OC`, for which the Potency was 3.16 µM (active). In the case of `Cn1nc(C(=O)N2CCN(c3ccc(Cl)cc3)CC2)c2c1-c1ccccc1S(=O)(=O)C2` it was “inactive”; in that of `COc1cccc(OCC(=O)Nc2cc(Cl)ccc2Oc2ccccc2)c1`, “inactive”.

`O=S(=O)([N-]c1nc2ccccc2nc1-[n+]1ccc(Cc2ccccc2)cc1)c1ccc(Br)s1`: the Potency was 3.55 µM (active). For `Cc1ccc(S(=O)(=O)c2nc(NCc3ccc4c(c3)OCO4)sc2Cl)cc1`, the Potency result was “inactive”. In the case of `COc1cnc(-c2ccccn2)nc1NC(C)C` it was 6.31 µM (active); in that of `O=C(CC1Sc2ccccc2NC1=O)NNc1cccc(Cl)c1Cl` (configuration not stated), “inactive”; in that of `COC(=O)COc1ccc(-c2nccc(-c3ccccn3)n2)cc1`, “inactive”. For `O=C(NN=C1CCCC1)c1cc(-c2ccc(F)cc2)nc2ccccc12`, the Potency entry was “inactive”. For `Cc1ccc(Cc2cnc(NC(=O)/C(C#N)=C/c3ccc(-c4cccc([N+](=O)[O-])c4)o3)s2)cc1`, the Potency is 20 µM (active).

As for `Cc1nc2ccccc2n1-c1nc(-c2ccco2)cc(C(F)(F)F)n1`, the Potency is 10 µM (active).

Turning to `Cc1cc(N2CCN(c3nc(-c4ccccc4)cs3)CC2)c2ccccc2n1`, the Potency entry is “inactive”.

Regarding `O=C(N/N=C/c1cc(Br)cc(Br)c1O)c1cccc(N2CCCC2=O)c1`, the Potency entry was “inactive”.

Turning to `CC(=O)c1cc(CN2CCC(C(=O)Nc3cccc(-c4cscn4)c3)CC2)cs1`, the Potency entry is “inactive”. In the case of `O=[N+]([O-])c1ccc(O)c2ncccc12` it was 10 µM (active). On to `CCN(CC)C(=O)c1cccc(-c2csc(C(C)(O)c3cccc(F)c3)n2)c1` (configuration not stated), for which the Potency entry was “inactive”. With `O=C(Nc1nc(-c2ccccc2)cs1)c1ccccc1NS(=O)(=O)c1ccc(F)cc1`, the Potency was 3.16 µM (active). Next, `COc1cccc2c1C(=N)c1c(O)c3c(c(O)c1C2=O)CC(O)(C(C)=O)CC3OC1CC(N)C(O)C(C)O1` (configuration not stated): 1.26 µM (active); `COc1ccc(-c2csc(Nc3ccc(S(N)(=O)=O)cc3)n2)cc1OC`: “inactive”; `CCn1c2ccccc2c2cc(/C=N/n3cnnc3)ccc21`: “inactive”. Next, `Cc1ccc(/C=C2/SC(=S)N(CCCC(=O)Nc3cc([N+](=O)[O-])ccc3O)C2=O)cc1`: 25.1 µM (active); `COC(=O)c1c(NC(=O)c2ccc([N+](=O)[O-])o2)sc2c1CCN(C(C)C)C2`: 15.8 µM (active); `CN1CCN(c2nc(Nc3ccc(F)cc3)nc(Nc3ccc(F)cc3)n2)CC1`: “inactive”. Next, `O=C(CC1NCCc2ccccc21)Nc1ccc(Cl)cc1` (configuration not stated): “inactive”.
